# High-throughput results from PubChem BioAssay.
# DT40 TDP1 CPT: DT40-hTDP1 cell growth loss with CPT; 420,000 tested, 12% active; AID 686979; chicken DT40 Tdp1-/-;hTDP1 cells + 20 nM CPT, ATP luminescence, 48 h; Potency, µM (highest dose often 46.2 µM), for inactives: at the highest dose activity change, negative = growth inhibition, most hits filed as inhibitors; note: nearly all actives have a fitted effect of over 55% in size
#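 Chicken DT40 Tdp1-/- cells complemented with human TDP1, 400 cells/well, exposed to compounds plus 20 nM camptothecin for at least 48 h at 37 C; viability read as ATP content by CellTiter-Glo luminescence.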
# VDR inhibitor: inhibitors of human vitamin D receptor; AID 504847; 400,000 tested, 0.93% active; Potency, µM, for the others: max response, negative = inhibition, usual class: inhibitors; VDR-SRC2-3 peptide fluorescence polarization, 2 h; P11473
#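 Signal is fluorescence polarization, reporting how far test compounds block the interaction of VDR with the SRC2-3 coregulator peptide after a 2 h room-temperature incubation.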
# TDP1 block: TDP1 (human) enzyme inhibition; recombinant TDP1, AlphaScreen DNA substrate cleavage; Potency, µM (doses to about 130 µM), for inactives: at the top dose activity change, negative = inhibition, usual class: inhibitors; 350,000 tested, 0.28% active; AID 485290; note: nearly all actives have a fitted effect of over 40% in size
#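 Recombinant E. coli-expressed Tdp1 (1 nM) preincubated with compound 15 min at RT, then 5'-biotin/3'-phosphotyrosine-FITC DNA substrate (15 nM) added for 5 min. AlphaScreen beads (10 ug/ml) added, 10 min RT; tyrosine-FITC cleavage read as signal loss.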
# TDP1 cell noCPT: qHTS for Inhibitors of human tyrosyl-DNA phosphodiesterase 1 (TDP1): qHTS in cells in absence of CPT | DT40 Tdp1-/- hTDP1 cells, no CPT, ATP luminescence, 48 h | Potency, µM (series often up to 46.2 µM), inactives show at the highest dose activity change, negative = growth inhibition, usual class: inhibitors | 420,000 tested, 15% active | AID 686978, 2013; note: nearly all actives have a fitted effect of over 55% in size
#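 Chicken DT40 Tdp1-/- cells complemented with human TDP1, screened without camptothecin (DMSO vehicle only), 400 cells/well. Compounds pin-transferred, cells incubated at 37 °C for at least 48 hr. Growth read as ATP-dependent luminescence (CellTiter-Glo, 30 min at RT).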
# GCN5L2 inh: blocks human GCN5L2 histone acetyltransferase. Q92830. GCN5L2 HAT assay, ThioGlo1 CoA-SH fluorescence. Potency, µM (titrated, usually from 58.9 µM), for inactives: top-dose activity change, negative = inhibition, hits mostly inhibitors. 390,000 tested, 0.21% active. AID 504327
#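 Compounds, pin-transferred from DMSO stocks, meet 20nM GCN5L2 for 15 min before the reaction begins with H3(1-25) peptide (75uM) and acetyl-CoA (70uM). Thiol-reactive ThioGlo1 reports CoA release over 20 min at room temperature.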
# PLK1 PBD inh: blocks phosphopeptide binding to human PLK1 polo-box domain | P53350 | Plk1 PBD binding of FITC phosphopeptide, fluorescence polarization | Potency, µM, without a hit: max response, negative = inhibition, hits mostly inhibitors | 360,000 tested, 2.8% active; note: series mostly up to about 57 µM; nearly all actives have a fitted effect of over 65% in size
# Target sequence (P53350 whole entry, looked up, the tested form may be a part): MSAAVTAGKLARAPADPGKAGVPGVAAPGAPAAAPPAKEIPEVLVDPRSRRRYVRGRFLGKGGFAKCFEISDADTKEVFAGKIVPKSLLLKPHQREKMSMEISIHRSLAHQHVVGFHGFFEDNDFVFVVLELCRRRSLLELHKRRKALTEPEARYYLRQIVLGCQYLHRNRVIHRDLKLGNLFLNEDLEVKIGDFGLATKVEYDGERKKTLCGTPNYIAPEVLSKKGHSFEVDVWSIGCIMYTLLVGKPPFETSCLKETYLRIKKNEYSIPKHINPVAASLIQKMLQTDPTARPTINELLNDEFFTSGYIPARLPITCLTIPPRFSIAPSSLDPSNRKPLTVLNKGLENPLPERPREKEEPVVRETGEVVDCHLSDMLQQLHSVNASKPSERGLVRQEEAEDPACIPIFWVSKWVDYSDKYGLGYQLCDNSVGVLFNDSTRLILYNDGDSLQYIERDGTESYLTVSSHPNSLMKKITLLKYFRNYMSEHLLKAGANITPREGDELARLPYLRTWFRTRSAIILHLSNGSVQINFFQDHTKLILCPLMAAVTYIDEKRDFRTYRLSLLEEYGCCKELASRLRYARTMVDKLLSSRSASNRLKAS
# The depositor's hits bear a star; ? = inconclusive; nt = no result given; [ ] = remark or other dose. This is a sample that favours compounds with a hit; in the whole collection about 18% have one here. Calls come from the whole dose curve; as a rule, active = well fitted curve in the direction sought with a large enough effect; inconclusive = small, poorly fitted or top-dose-only effect, or another doubt; inactive = no such curve, though single readings can be large; an effect the other way counts as inactive or inconclusive. % is set by controls: 0 for no effect and ±100 for the full control effect; potency is the fitted concentration of half-maximal effect.
SMILES,DT40 TDP1 CPT,VDR inhibitor,TDP1 block,TDP1 cell noCPT,GCN5L2 inh,PLK1 PBD inh
CC(Oc1ccc2cc(-c3ccccc3)c(=O)oc2c1)C(=O)NCC1CCC(C(=O)O)CC1 (stereo unspecified),0%,?,nt,-3%,32µM*,-9%
N#CC(c1ccc(Cl)cc1)c1c(Cl)cc(-n2ncc(=O)[nH]c2=O)cc1Cl (stereo unspecified),1%,28µM*,nt,0%,?,nt
COc1ccc(-c2nnn3c2nc(NCCc2ccc(OC)c(OC)c2)c2ccccc23)cc1,8.2µM*,-7%,6%,9.2µM*,-9%,nt
Fc1ccccc1SCc1nnc(-c2ccccc2Br)o1,5.8µM*,45µM*,nt,26µM*,-17%,3.4µM*
Cc1ccc(CNC(=O)[C@H](C)[C@H]2C[C@]2(C)[C@H](NC(=O)OCc2ccccc2)c2ccccc2)c(F)c1F,nt,nt,-1%,nt,nt,nt
CNC(=O)[C@@H]1C[C@H](NC2CCCCCCC2)CN1Cc1cccc(OC)c1OC,?,nt,nt,-28%,nt,nt
Cc1ccccc1-c1ccc2c(c1)O[C@@H](CN(C)C(=O)Nc1ccc(C(F)(F)F)cc1)[C@H](C)CN([C@@H](C)CO)S2(=O)=O,21µM*,nt,nt,13µM*,nt,4%
CN1C(=O)C(C)(C)c2cc(S(=O)(=O)N3CCC(C(=O)NCc4ccc(F)cc4)CC3)ccc21,7.3µM*,-1%,nt,?,-3%,5%
COC(=O)[C@H](CC(C)C)N(Cc1ccccc1)S(=O)(=O)N(Cc1ccccc1)[C@@H](CC(C)C)C(=O)OC,21µM*,1%,0%,12µM*,-9%,3%
COc1cc(/C=C(\C#N)c2nc3ccccc3[nH]2)cc(Cl)c1OCc1ccccc1Cl,7.3µM*,-17%,1%,18µM*,?,nt
COC(=O)C1CCN(C(=O)CC(NC(=O)C(F)(F)F)c2cccs2)CC1 (stereo unspecified),8%,5%,nt,-4%,0%,-10%
Cc1ccccc1N1CC(c2nc3ccccc3n2Cc2ccc(Br)cc2)CC1=O (stereo unspecified),?,10%,9%,16µM*,-5%,nt
Cc1nn(Cc2ccc(Cl)cc2Cl)c(Cl)c1/C=C/C(=O)OCC(=O)NCC(F)(F)F,-29%,9%,4%,21µM*,-6%,0%
CCOC(=O)N1CCC(NC(=O)CS(=O)(=O)Cc2nc(-c3cccc(Cl)c3)oc2C)CC1,-13%,4%,1%,-22%,0%,-13%
COc1cc2c(cc1OC)C(c1ccccc1OC(C)C)CC(=O)N2 (stereo unspecified),?,-1%,nt,15µM*,-7%,-1%
O=[N+]([O-])c1ccc(N2CCCCC2)cc1NCCOc1ccccc1,29µM*,-10%,7%,18µM*,0%,-4%
Cc1cc(F)ccc1S(=O)(=O)Nc1ccc(C(=O)N2CCCCC2)cc1,?,-8%,0%,?,3%,-4%
C=CCNc1oc(-c2cccs2)nc1S(=O)(=O)c1ccccc1,-1%,-2%,5%,-3%,-6%,3%
Cc1ccc(Nc2nc(N)nc(-c3oc4ccccc4c3C)n2)cc1,0.21µM*,-8%,0%,0.058µM*,7%,-1%
CCN(CC(=O)NCc1ccc(Cl)cc1)C(=O)c1cc2ccccc2o1,0%,-18%,15%,-28%,-3%,-9%
Cc1ccc(C)c(Cn2c(C(=O)OC(C)C)cc3c2ccn3C)c1,-18%,3%,8%,?,-16%,-9%
CCCCC[C@H](O)/C=C/[C@H]1[C@H](O)CC(=O)[C@@H]1CCCCCCC(=O)O,?,3%,9%,?,1%,nt
Cc1ccc(CN(C)C(=O)CSc2nnc3n2CCCCC3)c(C)c1,-19%,-8%,2%,?,2%,-16%
COc1ccccc1CN1CCN(C(CC(C)C)c2nnnn2Cc2cccs2)CC1 (stereo unspecified),18µM*,-2%,3%,?,2%,-2%
COc1ccc(-c2cc3nc(C)cc(N4CCN(C(=O)c5cccnc5)CC4)n3n2)cc1,?,nt,nt,23µM*,nt,-14%
SMILES,DT40 TDP1 CPT,VDR inhibitor,TDP1 block,TDP1 cell noCPT,GCN5L2 inh,PLK1 PBD inh
COc1ccc(-c2cn(-c3ccc(C)cc3C)c(=O)[nH]2)cc1OC,15µM*,-23%,4%,?,0%,-23%
Cc1ccc2c(=O)cc(C(=O)Nc3nc4ccc(Cl)cc4s3)oc2c1,-13%,4%,1%,-6%,-10%,nt
O=C(NCc1ccccc1)c1ccc(C(=O)N(C2CCCCC2)C2CCCCC2)cc1,23µM*,-2%,2%,?,0%[0.501 µM],-8%
CN(C)c1ccc(/C=N/N=C2/NC(=O)/C(=C/c3ccc([N+](=O)[O-])cc3)S2)cc1,?,8%,7%,16µM*,-12%,-29%
O=C1c2ccccc2C(Nc2cccnc2)N1Cc1ccc2c(c1)OCO2 (stereo unspecified),1%,-10%,3%,-10%,4%,-12%
Cc1ccc(-n2ncc(C(=O)Nc3ccc4c(c3)OCCO4)c2C2CCN(C(=O)OC(C)(C)C)CC2)cc1C,?,9%,-7%,?,0%,nt
COc1ccc(NS(=O)(=O)c2ccc(Cl)c(NC(=O)c3ccccc3F)c2)cc1,?,-12%,0%,?,-6%,2%
CCn1c(SCc2nnc(-c3ccccc3)o2)nc2c1c(=O)n(C)c(=O)n2C,nt,nt,-1%,nt,-1%,nt
O=C(C(=O)N(C1CCCCC1)C1CCCCC1)c1ccccc1,10µM*,nt,nt,7.3µM*,nt,-6%
COc1ccc2nc(NC(=O)c3nc(SCc4ccccc4F)ncc3Cl)sc2c1,9%,6%,-7%,-1%,-1%,nt
CCCOc1ccc(/C=N/Nc2ccccc2[N+](=O)[O-])c(O)c1,10µM*,-7%,8%,12µM*,-1%,2%
COc1ccc(S(=O)(=O)c2nnn(-c3ccc(C(C)C)cc3)c2C)cc1,15µM*,-13%,-8%,15µM*,-17%,nt
CC1CCCN(CC(=O)Nc2ccc(S(=O)(=O)N3CCCC3)cc2)C1 (stereo unspecified),3%,-1%,nt,13µM*,-4%,0%
O=C(Nc1ccccc1-c1nc2ccccc2[nH]1)c1ccc(S(=O)(=O)N2CCCCC2)cc1,-23%,4%,-1%,-26%,-7%,-1%
CCOc1ccc(NC(=O)CC2C(=O)N(c3ccccc3)C(=O)N2Cc2ccc3c(c2)OCO3)cc1 (stereo unspecified),?,-9%,6%,?,-8%,nt
